For 36 targets, log2 fold change results are on record in the supplement of paper PMC10849652.

The full data set covers some 8,800 targets. This sample favours those with a hit. About 0.5% of all pairs of compound and target were hits. A number with no mark means an inactive call.

UniProt Q9BTE3, sequence (Q9BTE3 whole entry, looked up): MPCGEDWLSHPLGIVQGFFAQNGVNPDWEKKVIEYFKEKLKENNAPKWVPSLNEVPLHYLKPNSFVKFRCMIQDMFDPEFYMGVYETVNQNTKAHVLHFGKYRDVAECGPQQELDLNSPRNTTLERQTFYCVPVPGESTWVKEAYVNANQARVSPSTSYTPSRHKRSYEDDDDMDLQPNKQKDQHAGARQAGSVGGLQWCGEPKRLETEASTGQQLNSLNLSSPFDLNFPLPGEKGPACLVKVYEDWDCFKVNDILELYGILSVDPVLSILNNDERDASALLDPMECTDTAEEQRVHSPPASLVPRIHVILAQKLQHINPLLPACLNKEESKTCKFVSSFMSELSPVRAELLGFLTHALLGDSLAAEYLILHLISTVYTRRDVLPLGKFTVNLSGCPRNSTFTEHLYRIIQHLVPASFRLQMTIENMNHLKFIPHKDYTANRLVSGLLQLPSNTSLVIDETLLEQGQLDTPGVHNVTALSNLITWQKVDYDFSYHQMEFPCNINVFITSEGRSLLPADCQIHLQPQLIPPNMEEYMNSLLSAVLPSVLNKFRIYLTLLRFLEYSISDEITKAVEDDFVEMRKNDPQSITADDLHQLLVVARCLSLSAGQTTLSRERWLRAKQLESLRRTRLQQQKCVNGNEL
UniProt P53778, sequence (P53778 whole entry, looked up): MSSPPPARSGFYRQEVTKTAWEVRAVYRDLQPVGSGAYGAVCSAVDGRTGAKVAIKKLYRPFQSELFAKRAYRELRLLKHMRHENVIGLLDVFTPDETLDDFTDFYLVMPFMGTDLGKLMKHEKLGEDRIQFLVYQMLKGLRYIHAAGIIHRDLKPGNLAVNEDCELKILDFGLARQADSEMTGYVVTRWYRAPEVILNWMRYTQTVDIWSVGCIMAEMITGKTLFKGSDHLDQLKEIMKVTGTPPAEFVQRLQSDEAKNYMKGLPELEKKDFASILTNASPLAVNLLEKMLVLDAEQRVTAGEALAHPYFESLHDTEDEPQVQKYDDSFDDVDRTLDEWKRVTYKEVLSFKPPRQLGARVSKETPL
UniProt P27816, sequence (P27816 whole entry, looked up): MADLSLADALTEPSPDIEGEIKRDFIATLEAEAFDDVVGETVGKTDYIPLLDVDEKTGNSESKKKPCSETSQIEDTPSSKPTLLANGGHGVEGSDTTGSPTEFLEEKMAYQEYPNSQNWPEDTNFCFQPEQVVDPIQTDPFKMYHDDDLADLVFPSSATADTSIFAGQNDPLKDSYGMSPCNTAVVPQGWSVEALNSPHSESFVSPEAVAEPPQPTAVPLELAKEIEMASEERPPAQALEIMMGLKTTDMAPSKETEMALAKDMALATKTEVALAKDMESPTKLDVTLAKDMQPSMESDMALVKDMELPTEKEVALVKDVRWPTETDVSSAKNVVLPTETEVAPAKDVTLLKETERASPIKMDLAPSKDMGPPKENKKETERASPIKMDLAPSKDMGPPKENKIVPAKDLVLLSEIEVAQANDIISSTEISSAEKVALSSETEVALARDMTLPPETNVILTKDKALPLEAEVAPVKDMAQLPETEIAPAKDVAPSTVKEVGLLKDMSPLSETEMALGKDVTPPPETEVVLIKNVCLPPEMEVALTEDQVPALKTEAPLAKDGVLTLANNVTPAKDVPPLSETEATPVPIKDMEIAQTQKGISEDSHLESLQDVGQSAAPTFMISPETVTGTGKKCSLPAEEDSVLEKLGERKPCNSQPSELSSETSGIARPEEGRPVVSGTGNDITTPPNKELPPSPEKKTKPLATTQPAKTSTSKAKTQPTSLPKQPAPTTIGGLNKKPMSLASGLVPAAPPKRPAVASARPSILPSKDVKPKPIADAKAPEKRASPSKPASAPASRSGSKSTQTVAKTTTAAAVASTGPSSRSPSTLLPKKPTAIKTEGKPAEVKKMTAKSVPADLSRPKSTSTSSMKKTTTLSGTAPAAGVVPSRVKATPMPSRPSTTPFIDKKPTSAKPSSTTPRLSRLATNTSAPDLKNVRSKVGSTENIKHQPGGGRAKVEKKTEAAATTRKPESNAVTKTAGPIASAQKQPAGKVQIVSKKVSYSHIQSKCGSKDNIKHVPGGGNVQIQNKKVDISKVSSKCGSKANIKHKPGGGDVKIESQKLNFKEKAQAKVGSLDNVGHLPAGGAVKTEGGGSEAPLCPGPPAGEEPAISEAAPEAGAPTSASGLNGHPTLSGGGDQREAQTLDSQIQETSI
UniProt Q8N5J2, sequence (Q8N5J2 whole entry, looked up): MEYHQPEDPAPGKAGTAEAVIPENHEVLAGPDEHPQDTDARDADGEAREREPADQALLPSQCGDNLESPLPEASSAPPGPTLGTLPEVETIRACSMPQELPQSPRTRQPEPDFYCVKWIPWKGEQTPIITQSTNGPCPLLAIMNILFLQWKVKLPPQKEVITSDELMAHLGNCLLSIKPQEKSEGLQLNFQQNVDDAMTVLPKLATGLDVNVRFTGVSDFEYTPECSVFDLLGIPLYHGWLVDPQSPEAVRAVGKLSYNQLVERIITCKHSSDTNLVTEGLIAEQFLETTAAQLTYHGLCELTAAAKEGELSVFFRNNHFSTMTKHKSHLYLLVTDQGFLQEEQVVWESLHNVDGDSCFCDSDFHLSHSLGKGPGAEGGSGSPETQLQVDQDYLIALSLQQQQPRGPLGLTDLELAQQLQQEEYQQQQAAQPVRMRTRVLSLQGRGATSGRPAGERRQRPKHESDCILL
UniProt Q53G59, sequence (Q53G59 whole entry, looked up): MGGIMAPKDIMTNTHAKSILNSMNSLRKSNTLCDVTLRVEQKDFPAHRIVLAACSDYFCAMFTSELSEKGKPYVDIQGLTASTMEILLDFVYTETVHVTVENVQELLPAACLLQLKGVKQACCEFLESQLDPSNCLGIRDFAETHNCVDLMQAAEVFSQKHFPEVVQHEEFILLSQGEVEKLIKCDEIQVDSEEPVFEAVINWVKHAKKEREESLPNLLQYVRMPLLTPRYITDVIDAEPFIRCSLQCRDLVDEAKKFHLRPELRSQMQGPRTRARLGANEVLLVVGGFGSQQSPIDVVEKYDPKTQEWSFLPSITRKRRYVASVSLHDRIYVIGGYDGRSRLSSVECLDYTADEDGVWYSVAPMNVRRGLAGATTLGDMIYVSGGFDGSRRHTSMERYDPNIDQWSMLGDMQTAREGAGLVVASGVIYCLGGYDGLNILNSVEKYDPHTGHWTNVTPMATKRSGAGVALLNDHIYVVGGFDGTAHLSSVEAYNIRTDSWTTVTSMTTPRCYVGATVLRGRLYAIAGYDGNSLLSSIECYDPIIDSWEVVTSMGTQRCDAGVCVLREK
UniProt O00522, sequence (O00522 whole entry, looked up): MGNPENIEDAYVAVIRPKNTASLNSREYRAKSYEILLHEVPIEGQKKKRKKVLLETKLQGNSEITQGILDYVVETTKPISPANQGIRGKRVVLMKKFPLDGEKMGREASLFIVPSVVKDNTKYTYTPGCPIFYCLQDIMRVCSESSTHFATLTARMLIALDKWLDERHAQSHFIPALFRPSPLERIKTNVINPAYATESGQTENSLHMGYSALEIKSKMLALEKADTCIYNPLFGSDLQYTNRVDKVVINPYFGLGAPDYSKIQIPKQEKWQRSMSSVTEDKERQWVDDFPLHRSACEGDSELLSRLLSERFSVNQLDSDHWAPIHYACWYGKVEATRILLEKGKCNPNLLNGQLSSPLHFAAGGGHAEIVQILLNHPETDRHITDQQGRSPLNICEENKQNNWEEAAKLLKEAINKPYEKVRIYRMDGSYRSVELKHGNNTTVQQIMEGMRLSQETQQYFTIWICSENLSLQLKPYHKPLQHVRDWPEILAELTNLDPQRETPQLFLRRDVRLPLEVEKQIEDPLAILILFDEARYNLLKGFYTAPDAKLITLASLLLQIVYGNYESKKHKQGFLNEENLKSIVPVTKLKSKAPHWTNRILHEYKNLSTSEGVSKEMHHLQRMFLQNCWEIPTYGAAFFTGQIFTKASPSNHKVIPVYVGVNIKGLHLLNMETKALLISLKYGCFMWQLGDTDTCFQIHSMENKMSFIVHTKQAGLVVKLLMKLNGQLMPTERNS
UniProt O15243, sequence (O15243 whole entry, looked up): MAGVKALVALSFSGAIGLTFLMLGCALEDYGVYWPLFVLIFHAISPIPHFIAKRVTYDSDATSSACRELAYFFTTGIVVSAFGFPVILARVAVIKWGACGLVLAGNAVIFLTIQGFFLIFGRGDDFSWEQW
UniProt P83369, sequence (P83369 whole entry, looked up): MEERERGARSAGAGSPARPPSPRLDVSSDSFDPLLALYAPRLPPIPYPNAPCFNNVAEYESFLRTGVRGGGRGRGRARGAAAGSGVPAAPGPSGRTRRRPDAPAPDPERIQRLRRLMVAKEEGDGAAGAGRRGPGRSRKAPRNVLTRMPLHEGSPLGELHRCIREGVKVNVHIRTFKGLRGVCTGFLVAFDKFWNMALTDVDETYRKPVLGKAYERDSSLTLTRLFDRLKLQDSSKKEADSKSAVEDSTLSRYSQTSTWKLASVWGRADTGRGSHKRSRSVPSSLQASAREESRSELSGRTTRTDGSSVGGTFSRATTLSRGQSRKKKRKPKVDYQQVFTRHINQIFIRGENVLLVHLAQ
UniProt A1L020, sequence (A1L020 whole entry, looked up): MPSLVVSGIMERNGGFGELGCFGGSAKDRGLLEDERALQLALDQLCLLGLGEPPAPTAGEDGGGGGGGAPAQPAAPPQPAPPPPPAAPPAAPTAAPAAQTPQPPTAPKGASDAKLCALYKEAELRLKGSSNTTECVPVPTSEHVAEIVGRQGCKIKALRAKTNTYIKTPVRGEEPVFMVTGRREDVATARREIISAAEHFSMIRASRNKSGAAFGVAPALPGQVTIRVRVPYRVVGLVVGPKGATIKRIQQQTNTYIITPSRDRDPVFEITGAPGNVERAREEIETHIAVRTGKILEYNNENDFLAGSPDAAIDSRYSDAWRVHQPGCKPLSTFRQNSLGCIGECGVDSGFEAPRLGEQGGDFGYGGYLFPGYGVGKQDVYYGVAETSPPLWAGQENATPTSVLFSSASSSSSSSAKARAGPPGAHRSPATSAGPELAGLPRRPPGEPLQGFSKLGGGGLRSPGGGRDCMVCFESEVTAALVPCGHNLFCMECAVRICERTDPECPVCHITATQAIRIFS

Compound in the first assay: CN1CCc2c(c3ccccc3n2Cc2ccc(C(=O)NO)cc2)C1 [Tubastatin A]
The experiment in a line: log2 fold change, soluble protein after heating vs DMSO (PISA); higher = thermal stabilisation; K562 lysate, 10 uM; active = over 0.2 and 3.5 SD of the protein, either way, in both replicates (recomputed). Summed up:
(§1)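 Soluble protein was defined as the supernatant remaining after 21,000xg for 90 min, following pooling of heated aliquots and adjustment to 0.5% NP-40 at 4°C. Before that, crude K562 extract at 1 mg/mL protein in PBS pH 7.4 with 1 mM MgCl2 was treated with 10 μM compound for 30 min and heated for 3 min across 48°C-58°C. Quantification used TMTpro 16plex LC-MS/MS with channel sums equalised, and values are log-two fold changes in thermal stability relative to solvent controls from duplicates.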
Regarding MAP4K4 isoform 3 (UniProt O95819), the log2 fold change is -0.016.

As for METTL21A (UniProt Q8WXB1), the log2 fold change was 0.052.

On to KLHL12 isoform 2 (UniProt Q53G59), for which the log2 fold change is -0.156.

With KRAS isoform 2 (UniProt P01116), the log2 fold change was 0.076.

Take MME (UniProt P08473): the log2 fold change is 0.081.

For LIMK1 (UniProt P53667), the log2 fold change is 0.

MEX3A (UniProt A1L020): the log2 fold change is 0.037.

Turning to MEGF8 (UniProt Q7Z7M0), the log2 fold change is 0.156.

On to MAPK12 (UniProt P53778), for which the log2 fold change was 0.022.

As for MCUB (UniProt Q9NWR8), the log2 fold change was 0.105.

For LEPROT (UniProt O15243), the log2 fold change is 0.01.

With MED28 (UniProt Q9H204), the log2 fold change is 0.05.

As to MCMBP isoform 2 (UniProt Q9BTE3), the log2 fold change is -0.142.

Regarding LRRIQ1 (UniProt Q96JM4), the log2 fold change is -0.096.

Consider MINDY1 isoform 3 (UniProt Q8N5J2), for which the log2 fold change was 0.093.

Consider KRIT1 (UniProt O00522), for which the log2 fold change is -0.034.

As for MAPKAP1 (UniProt Q9BPZ7), the log2 fold change is -0.125.

Regarding MAP4 isoform 5 (UniProt P27816), the log2 fold change is 0.077.

On to LRRC7 (UniProt Q96NW7), for which the log2 fold change is 0.079.

In the case of MRPL22 (UniProt Q9NWU5), the log2 fold change was -0.033.

As to MAP4K4 isoform 6 (UniProt O95819), the log2 fold change is 0.024.

Compound in the next assay: CNC(=O)C1=CC=CC=C1NC2=NC(=NC=C2Cl)NC3=C(C=C(C=C3)N4CCOCC4)OC
Described as above. Summed up:
as §1
As for MAP4K4 isoform 3 (UniProt O95819), the log2 fold change is -0.028.

Regarding MARCHF6 (UniProt O60337), the log2 fold change was -0.039.

With KLC1 isoform 10 (UniProt Q07866), the log2 fold change was 0.147.

With LSM11 (UniProt P83369), the log2 fold change was -0.15.

Consider METTL21A (UniProt Q8WXB1), for which the log2 fold change is 0.087.

For KLHL12 isoform 2 (UniProt Q53G59), the log2 fold change is -0.051.

As for KRAS isoform 2 (UniProt P01116), the log2 fold change is -0.037.

As for MAPK7 (UniProt Q13164), the log2 fold change was 0.002.

In the case of MME (UniProt P08473), the log2 fold change was 0.048.

For the target MEGF8 (UniProt Q7Z7M0), the log2 fold change is 0.058.

As to MAPK12 (UniProt P53778), the log2 fold change is 0.025.

Consider MCUB (UniProt Q9NWR8), for which the log2 fold change is -0.032.

With KIFC3 isoform 6 (UniProt Q9BVG8), the log2 fold change was 0.003.

As to LEPROT (UniProt O15243), the log2 fold change is 0.

Take MMS22L (UniProt Q6ZRQ5): the log2 fold change was -0.011.

In the case of MRC2 (UniProt Q9UBG0), the log2 fold change was -0.062.

Turning to MED28 (UniProt Q9H204), the log2 fold change is 0.14.

As for MCMBP isoform 2 (UniProt Q9BTE3), the log2 fold change is 0.102.

As for LGALS3BP (UniProt Q08380), the log2 fold change is -0.234.

Turning to KMT2B (UniProt Q9UMN6), the log2 fold change is -0.083.

Turning to MINDY1 isoform 3 (UniProt Q8N5J2), the log2 fold change was -0.031.

With KRIT1 (UniProt O00522), the log2 fold change is 0.089.

Take KIF21A (UniProt H0YI78): the log2 fold change is 0.056.

MAPKAP1 (UniProt Q9BPZ7): the log2 fold change is -0.119.

Take MAP4 isoform 5 (UniProt P27816): the log2 fold change is 0.087.

MRPL22 (UniProt Q9NWU5): the log2 fold change is 0.036.

With MAP4K4 isoform 6 (UniProt O95819), the log2 fold change is -0.067.

Compound in a further assay: CNC(=O)c1ccc(Nc2ncc(C(F)(F)F)c(NCc3nccnc3N(C)S(C)(=O)=O)n2)cc1 [defactinib]
The assay is described as above. Summed up:
as §1
Regarding MAP4K4 isoform 3 (UniProt O95819), the log2 fold change is 0.03.

Regarding MARCHF6 (UniProt O60337), the log2 fold change is 0.046.

In the case of LSM11 (UniProt P83369), the log2 fold change is -0.119.

Turning to KLHL12 isoform 2 (UniProt Q53G59), the log2 fold change was -0.025.

Turning to LIMK1 (UniProt P53667), the log2 fold change is -0.053.

With MEX3A (UniProt A1L020), the log2 fold change was -0.068.

Turning to MAPK12 (UniProt P53778), the log2 fold change is -0.077.

With KIFC3 isoform 6 (UniProt Q9BVG8), the log2 fold change is -0.255.

For the target MMS22L (UniProt Q6ZRQ5), the log2 fold change is 0.06.

In the case of LY6E (UniProt Q16553), the log2 fold change is -0.024.

With LRPPRC (UniProt H7C3W8), the log2 fold change is -0.063.

In the case of MCMBP isoform 2 (UniProt Q9BTE3), the log2 fold change was 0.089.

As to LGALS3BP (UniProt Q08380), the log2 fold change was -0.133.

As for LRP1 (UniProt Q07954), the log2 fold change is -0.108.

MAP3K6 (UniProt O95382): the log2 fold change is -0.096.

With LRRC9 (UniProt Q6ZRR7), the log2 fold change is -0.056.

For LRRIQ1 (UniProt Q96JM4), the log2 fold change is -0.031.

For MINDY1 isoform 3 (UniProt Q8N5J2), the log2 fold change is 0.021.

In the case of KRIT1 (UniProt O00522), the log2 fold change is 0.045.

Regarding MAP4 isoform 5 (UniProt P27816), the log2 fold change is -0.086.

For LRRC7 (UniProt Q96NW7), the log2 fold change is 0.251.
